# Earlier results in PubChem BioAssay AID977611.
# The whole screen tested about 3,900 compounds, of which about 3,900 (100%) were called active. The limit is not given here; nearly all actives have Kd up to about 4200 µM. The set was probably picked from earlier hits. Some of the results follow. Where a SMILES comes first, the peptide text is derived from it. Non-standard residues stand in square brackets, D forms with d. Square brackets hold non-standard residues; d marks the D form. Residues, ends and D or L forms follow the SMILES beside them. Peptide text beside a SMILES is read from it. [ ]: non-standard residue; d: D form. Orn(CH(NH2)2) = NC(N)NCCC[C@H](N)C(=O)O
# Assay: PubChem AID 977611
# Conditions: PDB protein-ligand complexes, literature Kd
molecule,measurement,setting,value
CC(C)C[C@H](NC(=O)[C@H](CO)NC(=O)[C@H](CCCNC(N)N)NC(=O)[C@H](CC(C)C)NC(=O)[C@H](CO)NC(=O)[C@@H](NC(=O)[C@H](CC(C)C)NC(=O)[C@@H]1CCCN1C(=O)[C@H](Cc1ccc(O)cc1)NC(=O)[C@H](CC(C)C)NC(=O)[C@@H](N)CCC(=O)O)[C@@H](C)O)C(=O)O (H-ELYPLTSL[Orn(CH(NH2)2)]SL-OH),Kd,"protein: ALIX, PDB entry 2r02",8 µM (active)
CC[C@H](C)[C@H](NC(=O)[C@@H]1CCCN1C(=O)[C@H](CC(C)C)NC(=O)[C@@H](NC(=O)[C@H](CO)NC(=O)CN)[C@@H](C)O)C(=O)N1CCC[C@H]1C(=O)NCC(=O)N[C@H](C(=O)N1CCC[C@H]1C(=O)N1CCC[C@H]1C(=O)N1CCC[C@H]1C(=O)N[C@@H](CC(N)=O)C(=O)N[C@@H](Cc1ccc(O)cc1)C(=O)N[C@@H](CC(=O)O)C(=O)N[C@@H](CO)C(=O)N[C@@H](CC(C)C)C(=O)O)[C@@H](C)O (H-GSTLPIPGTPPPNYDSL-OH),Kd,"protein: Ubiquitin ligase Nedd4( WW? domain), PDB entry 1i5h",53 µM (active)
H-PLYTSPSLPNITLGLP-OH,Kd,"protein: DNA-binding protein RFXANK, PDB entry 3uxg",109 µM (active)
H-NPGLAYGNPYS-OH,Kd,"protein: Galectin-8, PDB entry 4gxl",5.2 µM (active)
Ac-LPLYTSPSLPNITLGLP-OH,Kd,"protein: Ankyrin Repeat Domains of Human ANKRA2, PDB entry 3v31",1.6 µM (active)
H-TCIYNPLFGS-OH,Kd,"protein: Sorting nexin-17 SNX17, PDB entry 4tkn",1.3 µM (active)
CCC(=O)C(=O)O,Kd,"protein: 4-HYDROXY-2-OXO-HEPTANE-1,7-DIOATE ALDOLASE, PDB entry 4b5t",470 µM (active)
CC(=O)N[C@H]1/C(=N/OC(=O)Nc2ccccc2)O[C@H](CO)[C@@H](O)[C@@H]1O,Kd,"protein: BETA-N-ACETYLHEXOSAMINIDASE, PDB entry 4azb",0.0577 µM (active)
same,Kd,"protein: BETA-N-ACETYLHEXOSAMINIDASE, PDB entry 4azg",0.079 µM (active)
same,Kd,"protein: BETA-N-ACETYLHEXOSAMINIDASE, PDB entry 4azi",0.0356 µM (active)
COc1ccc(C[C@H](NC(=O)[C@@H](C)NC(=O)CN2CCOCC2)C(=O)N[C@@H](Cc2ccccc2)[C@@H](O)[C@H](C)CO)cc1,Kd,"protein: yCP, PDB entry 4qlv",0.014 µM (active)
CCC[C@H](COc1ccc(-c2nc3ccccc3n2Cc2ccccc2)cc1)n1c(-c2ccccc2)nc2ccccc21,Kd,"protein: Retinal rod rhodopsin-sensitive cGMP 3',5'-cyclic phosphodiesterase subunit delta, PDB entry 4jvb",0.039 µM (active)
CC[C@H](C)[C@H](NC(=O)[C@@H]1CCCN1C(=O)[C@H](CCCNC(N)N)NC(=O)[C@@H]1CCCN1C(=O)[C@H](Cc1cnc[nH]1)NC(=O)[C@@H](N)CO)C(=O)N[C@@H](CCCNC(N)N)C(=O)N[C@H](C(=O)O)C(C)C (H-SHP[Orn(CH(NH2)2)]PI[Orn(CH(NH2)2)]V-OH),Kd,"protein: Chaperone protein DnaK, PDB entry 4ezr",6.3 µM (active)
H-GSLLRVQAHIRKKMV-OH,Kd,"protein: Myosin A tail domain interacting protein MTIP-delta60, PDB entry 4r1e",0.052 µM (active)
C[C@H](NC(=O)CN)C(=O)N[C@@H](Cc1ccccc1)C(=O)N[C@@H](Cc1ccccc1)C(=O)N[C@@H](CO)C(=O)N[C@@H](C)C(=O)N[C@@H](CCCNC(N)N)C(=O)NCC(=O)N[C@@H](Cc1cnc[nH]1)C(=O)N[C@@H](CCCNC(N)N)C(=O)N1CCC[C@H]1C(=O)O (H-GAFFSA[Orn(CH(NH2)2)]GH[Orn(CH(NH2)2)]P-OH),Kd,"protein: fibrinogen-binding protein SdrG, PDB entry 1r17",0.379 µM (active)
CSCC[C@H](NC(=O)[C@H](CCC(=O)O)NC(=O)[C@H](CCCNC(N)N)NC(=O)[C@@H](N)Cc1cnc[nH]1)C(=O)N[C@@H](C)C(=O)N[C@H](C(=O)N[C@@H](CC(=O)O)C(=O)N[C@@H](CS)C(=O)N1CCC[C@H]1C(=O)O)C(C)C (H-H[Orn(CH(NH2)2)]EMAVDCP-OH),Kd,"protein: Par-6 PDZ domain, PDB entry 1x8s",8 µM (active)
CC[C@H](C)[C@H](NC(=O)[C@H](CO)NC(=O)[C@H](CCCNC(N)N)NC(=O)CNC(=O)[C@H](C)NC(=O)[C@H](CCC(=O)O)NC(=O)[C@H](CCCCN)NC(=O)[C@@H](NC(=O)[C@@H](NC(=O)[C@H](C)NC(=O)[C@@H](NC(=O)[C@H](CC(C)C)NC(=O)[C@H](CO)NC(=O)CN)C(C)C)[C@@H](C)O)C(C)C)C(=O)N[C@@H](Cc1cnc[nH]1)C(=O)N[C@@H](CCC(=O)O)C(=O)N[C@H](C(=O)N1CCC[C@H]1C(=O)N[C@@H](CCCNC(N)N)C(=O)O)[C@@H](C)CC (H-GSLVATVKEAG[Orn(CH(NH2)2)]SIHEIP[Orn(CH(NH2)2)]-OH),Kd,"protein: the BTB domain from B-cell lymphoma 6 protein(BCL6), PDB entry 1r2b",11.4 µM (active)
CSCC[C@H](NC(=O)[C@H](CCCCN)NC(=O)[C@@H](NC(=O)[C@H](Cc1ccc(O)cc1)NC(=O)[C@@H](NC(=O)CNC(=O)[C@@H](NC(=O)[C@@H](N)[C@@H](C)O)[C@@H](C)O)C(C)C)C(C)C)C(=O)N1CCC[C@H]1C(=O)N1CCC[C@H]1C(=O)O (H-TTGVYVKMPP-OH),Kd,"protein: AP50, PDB entry 1h6e",0.7 µM (active)
CSCC[C@H](NC(=O)[C@H](Cc1cnc[nH]1)NC(=O)[C@@H](NC(=O)[C@H](CCCCN)NC(=O)[C@H](C)NC(=O)[C@H](CO)NC(=O)[C@H](C)NC(=O)[C@@H](N)CCCNC(N)N)[C@@H](C)O)C(=O)N[C@@H](Cc1ccc(O)cc1)C(=O)N1CCC[C@H]1C(=O)N[C@H](C(=O)N[C@@H](CCCNC(N)N)C(=O)N[C@@H](CC(N)=O)C(=O)N[C@@H](Cc1ccc(O)cc1)C(=O)N[C@@H](CO)C(=O)N1CCC[C@H]1C(=O)O)C(C)C (H-[Orn(CH(NH2)2)]ASAKTHMYPV[Orn(CH(NH2)2)]NYSP-OH),Kd,"protein: ezrinradixinmoesin (ERM) proteins, PDB entry 2emt",0.201 µM (active)
CC(C)C[C@H](NC(=O)[C@H](CCC(=O)O)NC(=O)[C@@H](N)CCCNC(N)N)C(=O)N[C@@H](CC(C)C)C(=O)N1CCC[C@H]1C(=O)N[C@@H](CCC(=O)O)C(=O)N[C@@H](CC(C)C)C(=O)N1CCC[C@H]1C(=O)N[C@@H](Cc1cnc[nH]1)C(=O)N1CCC[C@H]1C(=O)N1CCC[C@H]1C=O (H-[Orn(CH(NH2)2)]ELLPELPHPP-aldehyde),Kd,"protein: MIT domain of Saci1372 (Vps4), PDB entry 2w2u",35 µM (active)
CC[C@H](C)[C@H](NC(=O)[C@H](Cc1cnc[nH]1)NC(=O)[C@H](C)NC(=O)[C@H](CCC(N)=O)NC(=O)[C@@H](NC(=O)[C@H](CCCNC(N)N)NC(=O)[C@H](CC(C)C)NC(=O)[C@H](CC(C)C)NC(=O)[C@H](CO)NC(=O)[C@@H]1CCCN1C(=O)[C@@H](NC(=O)[C@H](CC(N)=O)NC(=O)[C@@H](N)CCCCN)[C@@H](C)CC)C(C)C)C(=O)N[C@@H](CCCNC(N)N)C(=O)N[C@@H](CCCCN)C(=O)N[C@@H](CCCCN)C(=O)N[C@@H](CCSC)C(=O)N[C@H](C(=O)O)C(C)C (HELM PEPTIDE1{K.N.I.P.S.L.L.[NC(N)NCCC[C@H](N[*:1])C(=O)[*:2]].V.Q.A.H.I.[NC(N)NCCC[C@H](N[*:1])C(=O)[*:2]].K.K.M.V}$$$$V2.0),Kd,"protein: MYOSIN A TAIL DOMAIN INTERACTING PROTEIN, PDB entry 4aom",0.085 µM (active)
